# Bioassay records: PubChem BioAssay, National Center for Advancing Translational Sciences (NCATS)
# IDH1 R132H inh – human IDH1 R132H inhibition; Potency, µM (doses to about 76.6 µM), without a hit: at the top dose activity change, negative = inhibition, hits mostly inhibitors; IDH1-R132H enzyme, NADPH consumption, diaphorase/resazurin fluorescence; O75874; 390,000 compounds, 0.093% hits; also: potency is read from the fitted curve at half-maximal effect; nearly all actives have a fitted effect of over 65% in size
#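 IDH1-R132H (0.5 ug/mL) preincubated 30 min with compound, then NADPH (0.016 mM) and alpha-KG (2 mM) added; 80 min at RT, pH 7.5. Remaining NADPH coupled via diaphorase/resazurin to fluorescence (540/590 nm); concentration-response curves normalized to no-enzyme control.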
# rTrxR1 inhibitor – rat TrxR1 inhibition. recombinant rTrxR1, NADPH fluorescence consumption, selenite substrate. O89049. Potency, µM (series often up to 114 µM), for inactives: at the top dose activity change, negative = inhibition, most hits filed as inhibitors. 390,000 compounds, 1% hits; also: potency is read from the fitted curve at half-maximal effect; nearly all actives have a fitted effect of over 65% in size
#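 Rat TrxR1 (90 nM in the dispensed reagent) was pre-reduced with 400 uM NADPH for 5 min at room temperature, then incubated with compound for 15 min. After 400 uM selenite was added, NADPH fluorescence (Ex 340/Em 450 nm) was followed for 8 min.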
# GLS inh – glutaminase GLS (human) inhibition | O94925 | GLS enzymatic activity, qHTS titration | Potency, µM (series often up to 45.5 µM), without a hit: at the top dose activity change, negative = inhibition, hits mostly inhibitors | 410,000 compounds, 0.21% hits; also: potency is read from the fitted curve at half-maximal effect
# Target sequence (O94925 whole entry, looked up): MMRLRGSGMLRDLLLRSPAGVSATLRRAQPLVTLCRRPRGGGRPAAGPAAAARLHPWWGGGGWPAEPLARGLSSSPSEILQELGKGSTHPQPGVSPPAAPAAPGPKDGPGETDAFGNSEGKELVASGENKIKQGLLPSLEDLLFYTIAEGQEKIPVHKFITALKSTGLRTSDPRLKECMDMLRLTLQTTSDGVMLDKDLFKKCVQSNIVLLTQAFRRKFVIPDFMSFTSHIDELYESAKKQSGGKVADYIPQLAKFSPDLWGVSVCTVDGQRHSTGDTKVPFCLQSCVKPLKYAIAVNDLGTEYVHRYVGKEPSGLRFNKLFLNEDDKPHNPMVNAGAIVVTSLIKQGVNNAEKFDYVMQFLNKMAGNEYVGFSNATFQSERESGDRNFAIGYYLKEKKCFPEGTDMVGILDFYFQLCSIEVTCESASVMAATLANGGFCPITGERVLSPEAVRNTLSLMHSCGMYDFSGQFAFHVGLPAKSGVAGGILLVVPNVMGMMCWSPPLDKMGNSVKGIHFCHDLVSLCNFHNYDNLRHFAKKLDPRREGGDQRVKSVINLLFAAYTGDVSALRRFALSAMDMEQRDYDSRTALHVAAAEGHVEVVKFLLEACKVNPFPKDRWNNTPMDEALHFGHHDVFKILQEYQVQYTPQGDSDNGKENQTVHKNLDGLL
#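 Coupled fluorescence readout: glutamate oxidase/HRP/Amplex Red detect glutamate formed by hKGA from L-glutamine (1 mM solution added). Buffer 45 mM KH2PO4 pH 8.2, 0.02% Tween-20; reads at t0 and 30 min RT.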
# LDHA block – LDHA (human) enzyme inhibition. P00338. AID 1347041. 480,000 compounds, 0.15% hits. activity change, % (values are at about 110 or 230 µM). purified LDHA, NADH/diaphorase-resazurin fluorescence; stronger effect = lower value; in the data active = activity change below about -30%; inconclusive = mostly about -25% to -30%;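 also: plate controls were DMSO wells for no effect and wells without enzyme for full effect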
#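 Human LDH5 (2 nM) was incubated with 0.06 mM NADH and 0.2 mM pyruvate for 5 min at room temperature in Tris pH 7.4. Remaining NADH was coupled through diaphorase/resazurin, and resorufin fluorescence was read at 0 and 20 min.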
# TrxR1 substrate – rat thioredoxin reductase 1 substrate activity; purified TrxR1 substrate turnover, NADPH consumption readout; O89049; Potency, µM (series often up to 114 µM), inactives show top-dose activity change, negative = substrate turnover; 390,000 compounds, 0.01% hits; AID 588456; also: potency is read from the fitted curve at half-maximal effect; nearly all actives have a fitted effect of over 50% in size
#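 Rat TrxR1, dispensed at 90 nM, was prereduced with 400 uM NADPH (final) for 5 min at ~22 deg C, then incubated with compound 15 min before 400 uM selenite. A first-read NADPH fluorescence drop versus no-compound background flagged substrates.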
# PKM2 act – increases activity of human pyruvate kinase M2; P14618; purified PKM2, Kinase-Glo ATP luminescence, activation; response scale: 0% is enzyme alone, no compound; 260,000 compounds, 0.34% hits; AID 1631; Potency, µM (titrated, usually from 57.5 µM), for inactives: at the top dose activation, most hits filed as activators; also: potency is read from the fitted curve at half-maximal effect; nearly all actives have a fitted effect of over 55% in size
#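 Purified hPK-M2 (>95% pure) converted ADP (0.1 mM final) to ATP with 0.5 mM PEP in 50 mM imidazole pH7.2, KCl, MgCl2, Tween 20, BSA; 1 h at room temperature. ATP detected by Kinase-Glo luminescence.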
# * marks the source's active call; other numbers are inactive results; ? = inconclusive; nt = no result given; [ ] = another dose, or the depositor's remark. Only some compounds are listed: those with a hit (about 1.4% of all), similar ones and a draw of the others. Unless noted, calls follow the shape of the dose curve; as a rule, active = well fitted curve in the direction sought with a large enough effect; inconclusive = small, poorly fitted or top-dose-only effect, or another doubt; inactive = no such curve, though single readings can be large; an effect the other way counts as inactive or inconclusive. Unless noted, % is scaled to controls: 0 for no effect and ±100 for the full control effect.
SMILES,IDH1 R132H inh,rTrxR1 inhibitor,GLS inh,LDHA block,TrxR1 substrate,PKM2 act
N#CC1(NC(=O)Cn2ncc(Cl)c(Cl)c2=O)CCCCC1,0%,5µM*,2%,-8,9%[57.1 µM],nt
COCCn1c(C)c(C)c(S(=O)(=O)c2ccccc2)c1N,-5%,20µM*,11%,-3,4%,nt
CO/N=C(/C(=O)N[C@@H]1C(=O)N2C(C(=O)O)=C(CSc3nnnn3C)CS[C@H]12)c1csc(N)n1,nt,nt,2%,nt,nt,nt
COc1ccc(OC)c(NS(=O)(=O)c2cc3c(cc2Cl)N(C(C)=O)CCO3)c1,2%,18µM*,-4%,5,9%[11.4 µM],nt
COC(=O)N(C)CC(=O)NCc1ccccc1,nt,nt,nt,-2,nt,nt
Cc1c(-c2ccccc2)oc2c(C(=O)OCC(=O)Nc3ccc(F)cc3F)cccc2c1=O,nt,nt,nt,-3,nt,nt
CC(=O)Nc1ccc(C2=NNC(=Nc3ccc(S(=O)(=O)N4CCOCC4)cc3)SC2)cc1,13µM*,-2%,-17%,-17,-8%,?
CCCCN1C(=O)CC(Sc2ccccc2C(=O)O)C1=O (stereo not given),6%,16µM*,4%,-1,-3%,4%
COC(=O)c1ccc([C@H]2Nc3ccc(S(=O)(=O)Nc4ccc(C)cc4)cc3[C@H]3C=CC[C@H]32)cc1,15%,50µM*,4%,7,3%,nt
CC1(C)CC(=O)C(Sc2ccccc2[N+](=O)[O-])=C(O)C1,5%,10%,2%,-78*,-1%,3%
COc1ccc(C(=O)NCC23C=CC(O2)C2C(=O)N(Cc4ccccc4)C(=O)C23)cc1 (stereo not given),3%,25µM*,2%,-6,-1%,-4%
CC(=C\C(=O)O)/C(=C/c1ccc(C)o1)C(=O)O,6%,71µM*,?,5,-5%,?
Cc1cc(SCC(=O)NC(=O)NCc2ccco2)nc2c(C)cccc12,7%,?,3%,-17,6%[57.1 µM],30%
CCOC(=O)C1=C(CN2CCN(Cc3ccccc3)CC2)NC(=O)NC1c1ccccc1 (stereo not given),nt,nt,nt,-5,nt,nt
O=C(Cn1nc(-c2ccco2)ccc1=O)Nc1ccc(Br)cc1,0%,40µM*,-11%,0,20%,-6%[0.46 µM]
Cc1ccc(-c2cc(NC(=O)CCl)n(-c3ccccc3)n2)cc1,5%,35µM*,11%,-4,2%,-5%
C=CCSC1=N/C(=C\c2ccc3c(c2)OCO3)C(=O)S1,1%,-5%,7%,0,-9%,-3%
Cc1cc(N2CCCC2)nc2ccc(NC(=S)NC(C)C)cc12,4%,7.9µM*,11%,7,33%,1%
CC(=O)OCC1=C(C(=O)O)N2C(=O)C(NC(=O)COc3ccc(F)cc3)C2SC1 (stereo not given),0%,?,?,-12,0%[57.1 µM],nt
O=C(Nc1ccc2oc(-c3ccccc3F)nc2c1)c1ccccc1,nt,nt,nt,3,nt,nt
CCn1nc(C)cc1C(=O)Sc1cccc(Br)c1,6%,7.9µM*,5%,-4,7%,3%
CC1CCN(C(=O)c2nn(C(C)C)c(=O)c3ccccc23)c2cc(Cl)ccc2S1 (stereo not given),nt,nt,nt,1,nt,nt
O=C(CCc1ccccc1)NN1C(=O)C2C3C=CC(O3)C2C1=O (stereo not given),-5%,45µM*,1%,-4,-8%,?
COC(=O)c1cc2n(n1)CCN(Cc1ccc(C)cc1)C2=O,2%,14%[57.1 µM],-2%,-5,12%,7%
O=C(CSCC(=O)OCn1nnc2ccccc2c1=O)Nc1ccc(Cl)cc1,7%,18µM*,-1%,1,1%,6%
SMILES,IDH1 R132H inh,rTrxR1 inhibitor,GLS inh,LDHA block,TrxR1 substrate,PKM2 act
COc1ccc(C(NC(=O)/C=C/c2ccco2)c2ccc(OC)c(OC)c2)cc1 (stereo not given),-6%,50µM*,-7%,-4,-8%,12%
COC(=O)c1cc2n(n1)CCN(Cc1cccc(OC)c1)C2=O,2%,7%[57.1 µM],7%,-9,7%[57.1 µM],20µM*
Cn1c(SCC(=O)N2CCCCC2)nc2ccsc2c1=O,nt,nt,nt,17,nt,nt
Cc1cccc(N2C(=O)CC(Sc3ncn[nH]3)C2=O)c1 (stereo not given),-12%,20µM*,-4%,-1,-4%,-11%
Cc1cccc(-c2nc(Nc3ccc(C(=O)O)cc3)c3ccccc3n2)c1,nt,nt,nt,-39*,nt,nt
O=C1CSc2ccc(C(=O)NN(c3ccccc3)c3ccccc3)cc2N1,nt,nt,nt,1,nt,nt
CC1(C)Cc2nc3oc4c(=S)nc[nH]c4c3cc2CO1,10%,11µM*,6%,7,-8%,1%
CC(NC(=O)c1cc2cc(Br)cc(Br)c2o1)C1CC2CCC1C2 (stereo not given),nt,nt,nt,-6,nt,nt
Cc1ccc2nc(-c3cccc(NC(=O)c4ccc(C#N)cc4F)c3)oc2c1,nt,nt,nt,19,nt,nt
C/C=C(/C)C(=O)Nc1cccc(C2=NOC3(C2)C[C@@H](C(N)=O)N(C(=O)CC(c2ccccc2)c2ccccc2)C3)c1 (stereo not given in full),-12%,6%[57.1 µM],-7%,3,0%[57.1 µM],0%
CCCNc1c(NC(=O)c2ccc(OCC)c(OCC)c2)c(=O)oc2ccccc12,nt,nt,nt,-7,nt,nt
S=C(NCc1ccc(Cl)cc1)NCc1cccs1,nt,nt,nt,5,nt,nt
Cc1ccc(C)c(C(=O)COC(=O)CCc2c[nH]c3ccccc23)c1,nt,nt,nt,-6,nt,nt
COc1ccc(C(=O)n2nnc3ccccc32)cc1Br,6%,4µM*,31%,1,7%,2%
Cc1ccccc1NC(=O)Cc1nc(COC(=O)c2ccc(S(C)(=O)=O)c([N+](=O)[O-])c2)cs1,-16%,3.2µM*,2%,-2,-3%,nt
COc1cccc(CN(C)C(=O)CN2CCCC2c2ccc3c(c2)OCCO3)c1OC (stereo not given),nt,nt,nt,1,nt,nt
O=S(=O)(c1cccc(Cl)c1)N1CCN(S(=O)(=O)c2ccc3c(c2)OCCO3)CC1,nt,12%[57.1 µM],1%,0,0%[57.1 µM],nt
O=C(c1cccnc1)N1CCN(Cc2cccc(Br)c2)CC1,8%,7%,0%,-20,8%,-15%
Cc1ccccc1-c1nc2c(=O)n(C)c(=O)nc-2n(C)n1,nt,14µM*,nt,21,13µM*,nt
S=C(NN=C1CCCCC1)NC1CCCCC1,nt,nt,nt,-1,nt,nt
COC(CN(C)C(C(=O)NC1CCCCC1)c1ccccc1)OC (stereo not given),11%,20%[57.1 µM],-25%,-1,6%,0%
CCc1nn2c(=O)cc(COc3ccc(/C=C4\C(=N)N5N=C(CC(C)C)SC5=NC4=O)cc3)nc2s1,-4%,-1%,8%,-11,5%,-19%
CC(=O)/C=C/n1c(=S)oc2ccccc21,4%,3.2µM*,1%,0,-3%[57.1 µM],5%
CCOC(=O)c1[nH]c2ccccc2c1NC(=O)CCN1CCC(C(N)=O)CC1,nt,nt,nt,-2,nt,nt
CCNC(=O)c1c(NC(=O)c2nc(SCC)ncc2Cl)sc2c1CCCC2,nt,2%,nt,0,-2%,nt
COc1ccc(-c2cc(=O)c3cc(OC(=O)C(C)(C)C)ccc3o2)cc1,nt,nt,nt,-32*,nt,nt
CC(c1ccccc1)N1CCN(C(=O)CCl)CC1 (stereo not given),-3%,16µM*,-5%,-2,3%,1%
